Data: PubChem BioAssay AID687001 (Broad Institute, 2013)
Results with a measured potency or affinity are listed apart. The source made the active and inactive calls.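 Rule for the calls: active = signal-lowering compounds whose fitted half-maximal concentration is at or below twice the top tested dose in every run; inconclusive = runs disagree, flat 30 to 70% inhibition, or poor curve fit; inactive = the rest.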

Each compound was assayed against Protein S100-A4 (Homo sapiens) (UniProt P26447) (assay: S100A4-myosin IIA binding inhibitor potency, dose response, biochemical, fluorescence polarization, cherry-picked hits (AID 687001)). Conditions: FP, S100A4/TAMRA-myosin IIA peptide binding; series mostly up to 11 µM.
Chain of Protein S100-A4 (Homo sapiens) (P26447 whole entry, looked up): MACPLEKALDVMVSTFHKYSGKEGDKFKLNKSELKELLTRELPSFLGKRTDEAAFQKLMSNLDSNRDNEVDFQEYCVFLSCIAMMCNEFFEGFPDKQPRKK

outcome, inactive:
Cc1ccccc1S(=O)(=O)N1C[C@H](O)COC[C@@H]2O[C@@H](CC(=O)NCc3ccccc3Cl)CC[C@H]21
CCOC(=O)[C@]12CCC=C1N(Cc1cccc3ccccc13)C(=O)[C@H](CC(=O)N1CCOCC1)C2
Cc1noc(C)c1NC(=O)N(C)C[C@H]1OCCCC[C@H](C)Oc2ccc(NS(=O)(=O)c3ccc(F)cc3)cc2C(=O)N([C@H](C)CO)C[C@@H]1C
C[C@@H]1CN([C@H](C)CO)C(=O)Cc2cc(NC(=O)CCN3CCOCC3)ccc2O[C@H]1CN(C)Cc1ccc2c(c1)OCO2
Cc1ccnc(NC(=O)C(C)N2C(=O)c3ccccc3S2(=O)=O)c1 (stereo not drawn)
CC(C)[C@@H]1C=C(C(=O)O)O[C@H](OCCCCO)C1
O=C(O)c1ccc(/C=C2\SC(=S)N(NC(=O)c3ccccc3)C2=O)cc1
COC(=O)C[C@@H]1CC[C@H]2[C@H](COc3ccc(NS(=O)(=O)c4ccc(C)cc4)cc3C(=O)N2C)O1
CCOC(=O)C1CCCN(C(=O)c2cc(S(=O)(=O)N3CCCCCC3)ccc2OC)C1 (stereo not drawn)
Cc1c(C(=O)NCc2cccc([N+](=O)[O-])c2)sc(=O)n1Cc1cccc(F)c1
O=C(Cc1ccccn1)N[C@@H]1CC[C@@H](CCNS(=O)(=O)c2cccc(F)c2)O[C@H]1CO
S=c1[nH]c(-c2ccccc2)cn1-c1ccccc1
CS(=O)(=O)N(CCc1ccccc1)CC(=O)N1CCCCCC1
COCCN(C(=O)CSc1nc2ccc(OC)cc2[nH]1)c1c(N)n(Cc2ccccc2)c(=O)[nH]c1=O
O=S(=O)(Nc1ccc(N2CCCCC2)cc1)c1ccc(F)cc1
CCOC(=O)[C@]12CCC=C1N(Cc1ccc3c(c1)OCO3)C(=O)[C@H](CC(=O)NCc1cccc(C(F)(F)F)c1)C2
Cc1cccc(C)c1NC(=O)CN1CCN(c2ccc(C(F)(F)F)cn2)CC1
CS(=O)(=O)Nc1cccc(C2=NN(C(=O)c3ccc(F)cc3)C(c3cccs3)C2)c1 (stereo not drawn)
CCC(=O)N1C[C@H](C)[C@@H](OC)CN(C)C(=O)c2ccc(NC(=O)Nc3ccccc3)cc2OC[C@H]1C
CC(=O)N1CC(=O)N2[C@H](CO)[C@@H](c3ccc(-c4ccc(C#N)cc4)cc3)[C@H]2C1
O=C(NCCc1ccco1)C(=O)NCC1OCCCN1S(=O)(=O)c1cc(F)ccc1F (stereo not drawn)
O=C(NCc1cc([N+](=O)[O-])ccc1O)c1cccnc1Sc1ccccc1
CCOc1ccccc1N
CC(=O)N(C)C[C@@H]1Oc2cc(C#CCC(C)C)ccc2S(=O)(=O)N([C@H](C)CO)C[C@@H]1C
O=C(CCN1CCCCC1)N[C@H]1CC[C@H](CCn2cc(-c3ccccc3)nn2)O[C@@H]1CO
COc1cccc(-c2ccc3c(c2)[C@H]2[C@H](CCN2C(=O)c2ccc4c(c2)OCO4)[C@H](CO)N3C)c1
O=C(O)c1cccc(C(=O)O)c1S(=O)Cc1ccccc1 (stereo not drawn)
O=C(Nc1ccccc1F)N[C@@H]1CC[C@H](CCNC(=O)C2CCCCC2)O[C@H]1CO
COc1cc(/C=C/C(=O)OCC(=O)N2c3ccccc3NC(=O)C2(C)C)cc(OC)c1OC
COc1ccc2oc(C)c(C(=O)c3ccc(C)cc3)c2c1
COc1c(Br)cc([N+](=O)[O-])c(OC)c1C(=O)NC(=O)Nc1c(Cl)cccc1Cl
Cc1ccc(C(=O)COC(=O)C2CC3CCCC(C2)C3=O)cc1[N+](=O)[O-] (stereo not drawn)
Cc1ccc([N+](=O)[O-])cc1N=Nc1c(C)[nH]n(C(N)=S)c1=O
CN(C(=O)COC(=O)/C=C/c1ccc2c(c1)OCO2)c1c(N)n(Cc2ccccc2)c(=O)[nH]c1=O
COCCCN1CC(=O)N2C(c3ccccc3)c3[nH]c4ccccc4c3C[C@H]2C1=O (stereo partly drawn)
CCCC(=O)Nc1ccc2c(c1)OC[C@@H](C)N(C(=O)c1cnccn1)C[C@@H](C)[C@H](OC)CN(C)C2=O
CCCNC(=O)N1CC[C@@H]2[C@@H](CO)N(C)c3ccc(-c4ccc(F)cc4)cc3[C@@H]21
CCN1C(=O)[C@H]2[C@@H](c3ccc(-c4ccc5c(c4)OCO5)c(OC)c3)N[C@@](C)(C(=O)OC)[C@H]2C1=O
